# Laboratory results as given in PubChem BioAssay (NCATS).
# Results filed as inconclusive are left out. Active and inactive are the calls of the source. Calls come from the whole dose curve; as a rule, active = well fitted curve in the direction sought with a large enough effect; inconclusive = small, poorly fitted or top-dose-only effect, or another doubt; inactive = no such curve, though single readings can be large; an effect the other way counts as inactive or inconclusive.
# Tests used:
# [1] = qHTS of pediatric cancer cell lines to identify multiple opportunities for drug repurposing: Primary screen for MG 63 (6-TG R) cells (AID 1347105); note: nearly all actives have a fitted effect of over 50% in size; note: potency is the fitted concentration of half-maximal effect
# Outline: (§1)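 Luminescence from CellTiter-Glo served as readout of metabolically active cells after 48 h compound exposure. Titrations: MIPE 11-point, from 0.78 nM; NPC 8-point, from 0.59 nM (final). Concentration-response curves came straight from the primary screen.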
# [2] = qHTS of pediatric cancer cell lines to identify multiple opportunities for drug repurposing: Primary screen for Rh30 cells (AID 1347107); note: nearly all actives have a fitted effect of over 75% in size; note: potency is the fitted concentration of half-maximal effect
# Outline: (§2)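 Viability after 48 h compound treatment at 37C, 500-1,000 cells/well, read as ATP luminescence with CellTiter-Glo. Primary screens used 11-point (MIPE, 0.78 nM-46 µM) or 8-point (NPC, 0.59 nM-46 µM) final concentrations; follow-up screens used 11-point dilutions.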
# [3] = qHTS of pediatric cancer cell lines to identify multiple opportunities for drug repurposing: Primary screen for Rh41 cells (AID 1347108); note: nearly all actives have a fitted effect of over 70% in size; note: potency is the fitted concentration of half-maximal effect;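 for activity change, negative = cytotoxic: luminescence drop marks cytotoxic hits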
# Outline: as §1
# [4] = qHTS of pediatric cancer cell lines to identify multiple opportunities for drug repurposing: Primary screen for control Hh wild type fibroblast cells (AID 1347106); note: nearly all actives have a fitted effect of over 55% in size; note: potency is the fitted concentration of half-maximal effect;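 for activity change, negative = cytotoxic: a drop in luminescence marks cytotoxicity and a rise apparent proliferation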
# Outline: as §2
# [5] = qHTS of pediatric cancer cell lines to identify multiple opportunities for drug repurposing: Confirmatory screen for A673 cells (AID 1347110); note: potency is the fitted concentration of half-maximal effect; nearly all actives have a fitted effect of over 65% in size
# Outline: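 Concentration-response curves came straight from titrations: 11 points (0.78 nM to 46 µM) for MIPE and several concentrations (0.59 nM to 46 µM) for NPC in primary, 11 points in follow-up. Readout: ATP luminescence at 48 h.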
# [6] = qHTS of pediatric cancer cell lines to identify multiple opportunities for drug repurposing: Confirmatory screen for SK-N-MC cells (AID 1347111);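 note: potency is the fitted concentration of half-maximal effect; cells exposed to compound for 48 h before the readout; nearly all actives have a fitted effect of over 70% in size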
# Outline: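 SK-N-MC cells at 500-1,000 cells/well in growth media were pre-incubated 5 h, then exposed to compounds at 11-point dilutions for 48 h at 37 degrees C, 5% CO2. Viability was read as CellTiter-Glo luminescence.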
# [7] = qHTS of pediatric cancer cell lines to identify multiple opportunities for drug repurposing: Confirmatory screen for DAOY cells (AID 1347114); note: nearly all actives have a fitted effect of over 65% in size; note: potency is the fitted concentration of half-maximal effect
# Outline: (§3)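 Viability measured as metabolically active cells via CellTiter-Glo luminescence following 48 hours of compound exposure, 11-point dilutions in confirmatory testing. 500-1,000 cells/well plated 5 hours before dosing; controls were DMSO and 2.3 µM bortezomib.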
# [8] = qHTS of pediatric cancer cell lines to identify multiple opportunities for drug repurposing: Confirmatory screen for SJ-GBM2 cells (AID 1347116); note: nearly all actives have a fitted effect of over 60% in size; note: potency is the fitted concentration of half-maximal effect
# Outline: as §3
# [9] = qHTS of pediatric cancer cell lines to identify multiple opportunities for drug repurposing: Confirmatory screen for TC32 cells (AID 1347118); note: potency is the fitted concentration of half-maximal effect; nearly all actives have a fitted effect of over 65% in size
# Outline: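 TC32 cells, 500-1,000/well in growth medium, compound-treated 48 h at 37 °C; viability from CellTiter-Glo luminescence. Primary screen: MIPE 11-point (0.78 nM–46 µM final), NPC 8-point (0.59 nM–46 µM final); confirmatory at 11-point dilutions.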
# [10] = qHTS of pediatric cancer cell lines to identify multiple opportunities for drug repurposing: Confirmatory screen for MG 63 (6-TG R) cells (AID 1347119); note: nearly all actives have a fitted effect of over 55% in size; note: potency is the fitted concentration of half-maximal effect
# Outline: as §2
# [11] = qHTS of pediatric cancer cell lines to identify multiple opportunities for drug repurposing: Confirmatory screen for control Hh wild type fibroblast cells (AID 1347121); note: nearly all actives have a fitted effect of over 70% in size
# Outline: as §2
# [12] = qHTS of pediatric cancer cell lines to identify multiple opportunities for drug repurposing: Confirmatory screen for U-2 OS cells (AID 1347122); note: nearly all actives have a fitted effect of over 65% in size; note: potency is the fitted concentration of half-maximal effect
# Outline: as §2
# [13] = qHTS of pediatric cancer cell lines to identify multiple opportunities for drug repurposing: Confirmatory screen for NB1643 cells (AID 1347109); note: potency is the fitted concentration of half-maximal effect; nearly all actives have a fitted effect of over 45% in size
# Outline: as §2
# [14] = qHTS of pediatric cancer cell lines to identify multiple opportunities for drug repurposing: Confirmatory screen for LAN-5 cells (AID 1347113); note: nearly all actives have a fitted effect of over 65% in size; note: potency is the fitted concentration of half-maximal effect
# Outline: as §2
# [15] = qHTS of pediatric cancer cell lines to identify multiple opportunities for drug repurposing: Confirmatory screen for NB-EBc1 cells (AID 1347115); note: potency is the fitted concentration of half-maximal effect; nearly all actives have a fitted effect of over 45% in size
# Outline: as §2
# [16] = qHTS of pediatric cancer cell lines to identify multiple opportunities for drug repurposing: Confirmatory screen for BT-37 cells (AID 1347117); conditions: BT-37 pediatric cancer cells, viability; activity change, negative = cytotoxic: at 45.9 µM (top of the series); note: potency is the fitted concentration of half-maximal effect; nearly all actives have a fitted effect of over 55% in size
# Outline: as §2
# [17] = qHTS of pediatric cancer cell lines to identify multiple opportunities for drug repurposing: Confirmatory screen for Rh41 cells (AID 1347123); note: potency is the fitted concentration of half-maximal effect; nearly all actives have a fitted effect of over 60% in size
# Outline: as §2
# [18] = qHTS of pediatric cancer cell lines to identify multiple opportunities for drug repurposing: Confirmatory screen for RD cells (AID 1347124)
# Outline: as §2
# [19] = qHTS of pediatric cancer cell lines to identify multiple opportunities for drug repurposing: Confirmatory screen for Rh18 cells (AID 1347125); note: nearly all actives have a fitted effect of over 55% in size; note: potency is the fitted concentration of half-maximal effect
# Outline: as §2
# [20] = qHTS of pediatric cancer cell lines to identify multiple opportunities for drug repurposing: Confirmatory screen for BT-12 cells (AID 1347112)
# Outline: as §2
smiles,measurement,setting,value
O=c1[nH]c(=O)n([C@H]2C[C@@H](O)[C@@H](CO)O2)cc1F,Potency,[1],18.7 µM (active)
same,Potency,[2],2.35 µM (active)
same,Potency,[3],1.48 µM (active)
NC(=O)Nc1sc(-c2ccc(F)cc2)cc1C(N)=O,Potency,[1],0.59 µM (active)
same,Potency,[4],inactive
same,Potency,[2],6.62 µM (active)
same,Potency,[3],1.05 µM (active)
same,Potency,[5],6.57 µM (active)
same,Potency,[6],8.27 µM (active)
same,Potency,[7],inactive
same,Potency,[8],inactive
same,Potency,[9],5.22 µM (active)
same,Potency,[10],11.7 µM (active)
same,Potency,[11],inactive
same,Potency,[12],14.7 µM (active)
CCS(=O)(=O)Nc1ccc2[nH]c(O)c(C(=Nc3ccc(CN4CCCCC4)cc3)c3ccccc3)c2c1,Potency,[1],5.9 µM (active)
same,Potency,[4],inactive
same,Potency,[3],0.743 µM (active)
same,Potency,[13],0.0657 µM (active)
same,Potency,[6],0.0737 µM (active)
same,Potency,[14],0.185 µM (active)
same,Potency,[7],16.5 µM (active)
same,Potency,[15],4.65 µM (active)
same,Potency,[8],14.7 µM (active)
same,Potency,[16],16.5 µM (active)
same,Potency,[9],0.0414 µM (active)
same,Potency,[10],0.329 µM (active)
same,Potency,[12],0.522 µM (active)
same,Potency,[17],0.522 µM (active)
same,Potency,[18],0.737 µM (active)
same,Potency,[19],4.65 µM (active)
O=C(CCCCCCC(=O)Nc1cccnc1)NO,Potency,[1],18.7 µM (active)
same,Potency,[2],18.7 µM (active)
same,Potency,[3],11.8 µM (active)
C=CC(=O)Nc1ccc2ncnc(Nc3ccc(OCc4cccc(F)c4)c(Cl)c3)c2c1,Potency,[1],0.296 µM (active)
same,Potency,[4],inactive
same,Potency,[3],0.235 µM (active)
same,Potency,[13],14.7 µM (active)
same,Potency,[5],3.29 µM (active)
same,Potency,[6],7.37 µM (active)
same,Potency,[14],20.8 µM (active)
same,Potency,[7],7.37 µM (active)
same,Potency,[15],20.8 µM (active)
same,Potency,[8],2.61 µM (active)
same,Potency,[16],9.27 µM (active)
same,Potency,[9],7.37 µM (active)
same,Potency,[10],8.27 µM (active)
same,Potency,[17],0.465 µM (active)
same,Potency,[18],1.47 µM (active)
same,Potency,[19],16.5 µM (active)
CCOc1cc2c(c(F)c1OCC)C(=N)N(CC(=O)c1cc(N3CCOCC3)c(OC)c(C(C)(C)C)c1)C2,Potency,[1],14.8 µM (active)
same,Potency,[4],inactive
same,Potency,[3],23.5 µM (active)
Cc1cc(Nc2ncc3c(n2)N(C)C(=O)N(c2cc(NC(=O)c4cccc(C(F)(F)F)c4)ccc2C)C3)n(C)n1,Potency,[1],0.59 µM (active)
same,Potency,[4],0.743 µM (active)
same,Potency,[3],0.743 µM (active)
same,Potency,[5],0.414 µM (active)
same,Potency,[6],0.369 µM (active)
same,Potency,[14],0.465 µM (active)
same,Potency,[7],14.7 µM (active)
same,Potency,[9],0.329 µM (active)
same,Potency,[10],0.465 µM (active)
same,Potency,[12],0.369 µM (active)
same,Potency,[17],0.208 µM (active)
same,Potency,[18],0.657 µM (active)
same,Potency,[19],0.737 µM (active)
Nc1ccn(C[C@@H](CO)OCP(=O)(O)O)c(=O)n1,Potency,[1],inactive
same,Potency,[4],inactive
same,Potency,[3],inactive
Oc1cc(-c2nc(-c3ccccc3)[nH]c2-c2ccncc2)ccc1Cl,Potency,[1],11.8 µM (active)
same,Potency,[4],inactive
same,Potency,[6],3.69 µM (active)
same,Potency,[14],6.57 µM (active)
same,Potency,[8],7.37 µM (active)
same,Potency,[16],2.61 µM (active)
same,Potency,[9],7.37 µM (active)
same,Potency,[10],inactive
same,Potency,[12],18.5 µM (active)
same,Potency,[17],16.5 µM (active)
same,Potency,[18],16.5 µM (active)
same,Potency,[19],18.5 µM (active)
NC(=O)N1CCC(CC(=O)N2CCC([C@H]3c4ncc(Br)cc4CCc4cc(Cl)cc(Br)c43)CC2)CC1,Potency,[1],18.7 µM (active)
same,Potency,[4],inactive
same,Potency,[3],5.9 µM (active)
NC(=O)Nc1cc(-c2ccc(CN3CCOCC3)cc2)sc1C(N)=O,Potency,[1],11.8 µM (active)
same,Potency,[4],inactive
same,Potency,[3],7.43 µM (active)
same,Potency,[13],0.414 µM (active)
same,Potency,[5],11.7 µM (active)
same,Potency,[6],0.657 µM (active)
same,Potency,[16],18.5 µM (active)
same,Potency,[9],0.414 µM (active)
same,Potency,[10],3.69 µM (active)
same,Potency,[12],11.7 µM (active)
same,Potency,[17],13.1 µM (active)
Cc1cc(-c2nnc3n2CCCCC3)c(C)n1-c1ccccc1,Potency,[1],inactive
same,Potency,[4],inactive
same,Potency,[3],inactive
C[N+](C)([O-])CCNc1ccc(NCC[N+](C)(C)[O-])c2c1C(=O)c1c(O)ccc(O)c1C2=O,Potency,[1],inactive
same,Potency,[4],inactive
same,Potency,[9],4.14 µM (active)
same,Potency,[10],inactive
same,Potency,[12],inactive
same,Potency,[17],18.5 µM (active)
same,Potency,[19],inactive
CC(=O)O[C@@]12CO[C@H]1C[C@H](O)[C@@]1(C)C(=O)[C@H](O)C3=C(C)[C@@H](OC(=O)C(O)[C@@H](NC(=O)OC(C)(C)C)c4ccccc4)C[C@@](O)([C@@H](OC(=O)c4ccccc4)[C@@H]21)C3(C)C (some centres not stated),Potency,[1],inactive
same,Potency,[4],inactive
same,Potency,[5],0.0052 µM (active)
same,Potency,[6],0.0066 µM (active)
same,Potency,[14],inactive
same,Potency,[9],0.0059 µM (active)
same,Potency,[10],0.0074 µM (active)
same,Potency,[17],0.0104 µM (active)
same,Potency,[19],inactive
O=C(C=Cc1ccc(CN(CCO)CCc2c[nH]c3ccccc23)cc1)NO,Potency,[1],0.59 µM (active)
same,Potency,[4],2.35 µM (active)
same,Potency,[2],1.18 µM (active)
same,Potency,[3],0.372 µM (active)
same,Potency,[5],0.369 µM (active)
same,Potency,[20],1.17 µM (active)
same,Potency,[7],0.261 µM (active)
same,Potency,[12],0.165 µM (active)
same,Potency,[17],0.0585 µM (active)
same,Potency,[19],0.233 µM (active)
N#CC(=C(N)Sc1ccc(N)cc1)c1ccccc1C(F)(F)F,Potency,[1],inactive
same,Potency,[2],inactive
C[C@H]1[C@@H](OC(=O)CCC(=O)O)O[C@@H]2O[C@@]3(C)CC[C@@H]4[C@H](C)CC[C@@H]1[C@@]24OO3,Potency,[1],18.7 µM (active)
same,Potency,[4],inactive
same,Potency,[3],2.35 µM (active)
same,Potency,[13],14.7 µM (active)
same,Potency,[6],3.29 µM (active)
same,Potency,[14],16.5 µM (active)
same,Potency,[7],23.3 µM (active)
same,Potency,[15],5.22 µM (active)
same,Potency,[8],1.17 µM (active)
same,Potency,[16],3.69 µM (active)
same,Potency,[9],9.27 µM (active)
same,Potency,[10],20.8 µM (active)
same,Potency,[11],inactive
same,Potency,[12],13.1 µM (active)
same,Potency,[17],5.85 µM (active)
same,Potency,[18],1.04 µM (active)
